Among the data in PubChem BioAssay AID720554 (ICCB-Longwood Screening Facility, Harvard Medical School, 2013) are inhibition values, retold here.

SMILES strings stand for the structures. Screen size: about 12,000 compounds; about 45 (0.4%) were called active. Rule as the data show it: active = inhibition mostly above about 83% (no sharp cut-off); inactive = mostly below about 52%. Many of the other results were omitted from the sample, so actives are more common in it than they were.

A short description of assay [1]: BmaI1 acyl-homoserine lactone synthase inhibition – biochemical, fluorescence intensity, with counterscreen (AID 720554). The conditions noted are these: BmaI1 enzyme assay, measured here: counterscreen fluorescence % control, concentration not given here. Background: A counterscreen serves to expose hits that act by an unwanted route or on another target.
Assay [2] concerns acyl-homoserine lactone synthase BmaI1 (Burkholderia mallei ATCC 23344). Described as above. The conditions noted are these: BmaI1 enzyme assay, stronger effect = higher value, concentration not given here.

As for `CCn1c(-c2ccccc2)c(C(=O)CN2CCN(C)CC2)c2ccccc21`, the values for the inhibition in assay [1] and in assay [2] were 2.5% and 38% (inactive), respectively.

Regarding `CC1(C)CC(NCc2cc(Cl)c3c(c2)OCCCO3)CC(C)(C)N1`, the values for the inhibition in assay [1] and in assay [2] were 4.5% and 10% (inactive), respectively.

Take `Cn1c(N)c(C(=O)CSc2nc3sc4c(c3c(=O)n2Cc2ccco2)CCCC4)c(=O)[nH]c1=O`: the inhibition in assay [1] was 5%; in assay [2] it was 12.5% (inactive).

For `COc1cccc(-n2c(SC3CCOC3=O)nc3ccccc3c2=O)c1` (centres undefined), the values for the inhibition in assay [1] and in assay [2] were 13.5% and 14.5% (inactive), respectively.

In the case of `Cc1c(CN2CC=C(c3ccccc3)CC2)c(=O)n(-c2ccccc2)n1C`, the values for the inhibition in assay [1] and in assay [2] were -2.5% and 9% (inactive), respectively.

As to `COC(=O)c1c(C)oc(C)c(C(=O)OC)c1=O`, the inhibition in assay [1] is 2.5%; in assay [2] it was 1.5% (inactive).

Consider `FC(F)Oc1ccc(NC(=S)NC2CCCC2)cc1`, for which the results for the inhibition in assay [1] and in assay [2] were -10.5% and -12.5% (inactive), respectively.

Consider `COc1ccc(C(=O)OCc2ccccc2F)c(OC)c1OC`, for which the values for the inhibition in assay [1] and in assay [2] were 12.5% and 0% (inactive), respectively.

Consider `CN(C)S(=O)(=O)c1cccc(-c2nnc3n2CCCCC3)c1`, for which the inhibition in assay [1] was -2%; in assay [2] it was -4.5% (inactive).

With `Cc1noc(C)c1COc1ccc(C(=O)OCC(N)=O)cc1`, the figures for the inhibition in assay [1] and in assay [2] were 3% and 14% (inactive), respectively.

In the case of `Cc1ccc(C(=O)OCC(=O)Nc2ccc(N(C)C)cc2)c(C)c1`, the inhibition in assay [1] is -7.5%; in assay [2], 24.5% (inactive).

Turning to `Cc1csc(=Nc2ccccc2F)n1/N=C/c1ccncc1`, the inhibition is -3% in assay [1] and 89% (active) in assay [2].

Turning to `O=C1c2ccccc2S(=O)(=O)N1Cc1cc(=O)[nH]c(=O)[nH]1`, the figures for the inhibition in assay [1] and in assay [2] were -2.5% and -1% (inactive), respectively.

For `Cc1cc(C(=O)Cn2cnc3sccc3c2=O)c(C)n1C1CC1`, the inhibition is 8.5% in assay [1] and 16.5% (inactive) in assay [2].

On to `CN1CCN(C(c2ccccn2)c2c(-c3ccccc3)n(O)c3ccccc23)CC1` (centres undefined), for which the values for the inhibition in assay [1] and in assay [2] were 17% and 105% (active), respectively.

As to `Cc1sc2ncnc(N)c2c1C`, the inhibition was 9.5% in assay [1] and 89.5% (active) in assay [2].

Turning to `O=CN1CCN(C(=S)Nc2ccc(Cl)cc2Cl)CC1`, the figures for the inhibition in assay [1] and in assay [2] were 9% and -3% (inactive), respectively.

`FC(F)(F)c1cnc(NNC(=S)NCC2CCCO2)c(Cl)c1` (centres undefined): the inhibition in assay [1] was -1%; in assay [2], 51.5% (inactive).

For the molecule `COC(=O)c1ccc(C(c2c(O)ccc3ccccc23)N2CCOCC2)cc1` (centres undefined), the inhibition is 11% in assay [1] and 18% (inactive) in assay [2].

Regarding `O=C1CCC(C(=O)NC2CCCCCC2)=NN1`, the inhibition in assay [1] was 11%; in assay [2], 18.5% (inactive).

Take `C[C@@H](C(=O)N1CCSC1=NCc1ccccc1)N1C(=O)C2CC=CCC2C1=O` (some centres undefined): the inhibition was 4% in assay [1] and 8.5% (inactive) in assay [2].

As for `CCOc1ccc(/C=N/N2C(=O)NC(C)(CC)C2=O)c(O)c1` (centres undefined), the values for the inhibition in assay [1] and in assay [2] were -4.5% and 0.5% (inactive), respectively.

`CN1/C(=C\C=Nc2ccccc2N)C(C)(C)c2ccccc21`: the inhibition in assay [1] is -25%; in assay [2] it was -9% (inactive).

Turning to `O=C(O)c1sc2sccc2c1Cl`, the results for the inhibition in assay [1] and in assay [2] were -1.5% and 8.5% (inactive), respectively.

For the molecule `Nc1ccc(S(=O)(=O)CCSS(=O)(=O)c2ccc(N)cc2)cc1`, the inhibition in assay [1] is 0.5%; in assay [2], 88% (active).

As for `CC1(C)C(=O)Nc2ccccc2N1C(=O)CSc1ncnc2ccccc12`, the inhibition in assay [1] was 10.5%; in assay [2] it was 18.5% (inactive).

With `O=S1(=O)CCN2C=CSC2=N1`, the inhibition in assay [1] was 11.5%; in assay [2], 17% (inactive).

As for `CNC(C)c1ccccc1` (centres undefined), the inhibition in assay [1] was -4.5%; in assay [2], -1.5% (inactive).

For the molecule `O=C1NC(c2cccc(O)c2O)Nc2sc3c(c21)CCC3` (centres undefined), the inhibition in assay [1] was 19%; in assay [2], 83% (active).

`Oc1c(C(c2cccnc2)N2CCCCC2)ccc2cccnc12` (centres undefined): the values for the inhibition in assay [1] and in assay [2] were -53.5% and -20.5% (inactive), respectively.

In the case of `CN(C(=O)c1ccco1)C1(c2ccccc2Cl)CCCCC1=O` (centres undefined), the inhibition in assay [1] is 5.5%; in assay [2], 9.5% (inactive).

In the case of `O=C(CCSc1ccc(Cl)cc1)Nc1ccccc1`, the figures for the inhibition in assay [1] and in assay [2] were 17.5% and 15% (inactive), respectively.

For the molecule `O=C1N=c2ccccc2=C1c1sc(N2CCCCC2)nc1O`, the inhibition in assay [1] is 8.5%; in assay [2], 91.5% (active).

On to `Oc1ccc(/C=N/n2c(-c3ccco3)csc2=Nc2ccc(F)cc2F)c(O)c1`, for which the inhibition in assay [1] was 19%; in assay [2], 34% (inactive).

`Cc1sc2ncnc(N3CCc4ccccc43)c2c1C`: the inhibition in assay [1] is 6%; in assay [2], 8.5% (inactive).

`COc1ccccc1NC(=O)c1ccc(NC(=O)COC(=O)C2CCCO2)cc1` (centres undefined): the inhibition in assay [1] was -4.5%; in assay [2] it was -1.5% (inactive).

Consider `S=c1[nH]c(-c2ccccc2)cn1/N=C/c1ccc2c(c1)OCCO2`, for which the inhibition is 41.5% in assay [1] and 94% (inactive) in assay [2].

As for `Cc1nc(N2CCCCC2)sc1C1Sc2ccccc2NC1=O` (centres undefined), the results for the inhibition in assay [1] and in assay [2] were -5% and -2.5% (inactive), respectively.

On to `Oc1c(C(c2cccnc2)N2CCOCC2)ccc2cccnc12` (centres undefined), for which the inhibition in assay [1] is 28.5%; in assay [2], 105% (active).

Turning to `COc1ccccc1C(=O)CSc1cccc[n+]1[O-]`, the results for the inhibition in assay [1] and in assay [2] were 10% and 57% (inactive), respectively.

Regarding `CCn1c(CCC(=O)Nc2ccc(N3CCOCC3)cc2)nc2cc(S(=O)(=O)N(C)C)ccc21`, the inhibition was -2.5% in assay [1] and 21% (inactive) in assay [2].

As for `COc1ccc(NC(=O)COC(=O)C23CCC(=O)N2c2ccccc2S3)cc1` (centres undefined), the inhibition in assay [1] is 5%; in assay [2], -0.5% (inactive).

As for `Ic1ccc(-c2ncc3ccccn23)cc1`, the figures for the inhibition in assay [1] and in assay [2] were 11% and 17.5% (inactive), respectively.

In the case of `CNC(=O)c1sc(CN2C(=O)c3ccccc3S2(=O)=O)nc1C`, the inhibition is -7% in assay [1] and 91% (active) in assay [2].

As for `Cc1ccccc1CSCc1nc(N)nc(Nc2ccccc2C)n1`, the inhibition is 4% in assay [1] and 7% (inactive) in assay [2].

For `CC1=C(C(=O)O)N2C(=O)[C@@H](NC(=O)[C@H](N)c3ccccc3)[C@H]2SC1`, the inhibition in assay [1] was 7.5%; in assay [2], -7% (inactive).

Take `CCOc1ccc(O)c(C=NC2CCCC2)c1`: the values for the inhibition in assay [1] and in assay [2] were 2.5% and 2.5% (inactive), respectively.

The inhibition is the drop in the measured response relative to a control, in per cent.
